Results as given in the supplement of paper PMC6992640.
± gives the standard deviation of the averaged measurements.

Tests used:
Test in all cases: cell viability (% of vehicle); higher = less cytotoxic
[1] = test system: HCI01 (cells of a triple-negative basal-like breast cancer xenograft); settings: 1 µM; 72 h
[2] = test system: UCD52 (cells of a triple-negative basal-like breast cancer xenograft); settings: 1 µM; 72 h
[3] = test system: WHIM2 (cells of a triple-negative basal-like breast cancer xenograft); settings: 1 µM; 72 h
[4] = test system: WHIM30 (cells of a triple-negative basal-like breast cancer xenograft); settings: 1 µM; 72 h
[5] = test system: HCI01; settings: 10 µM; 72 h
[6] = test system: HCI03 (cells of an ER-positive luminal breast cancer xenograft); settings: 10 µM; 72 h
[7] = test system: HCI09 (cells of a triple-negative luminal androgen receptor type breast cancer xenograft); settings: 10 µM; 72 h
[8] = test system: HCI11 (cells of an ER-positive luminal breast cancer xenograft); settings: 10 µM; 72 h
[9] = test system: HCI13 (cells of an ER-positive luminal breast cancer xenograft); settings: 10 µM; 72 h
[10] = test system: HCI16 (cells of a triple-negative basal-like breast cancer xenograft); settings: 10 µM; 72 h
[11] = test system: UCD52; settings: 10 µM; 72 h
[12] = test system: WHIM2; settings: 10 µM; 72 h
[13] = test system: WHIM30; settings: 10 µM; 72 h

Row | Structure (SMILES) | cell viability [1] | cell viability [2] | cell viability [3] | cell viability [4] | cell viability [5] | cell viability [6] | cell viability [7] | cell viability [8] | cell viability [9] | cell viability [10] | cell viability [11] | cell viability [12] | cell viability [13]
1 | COC(=O)C1=C(C)NC(C)=C(C(=O)OC2CCCN(Cc3ccccc3)C2)C1c1cccc([N+](=O)[O-])c1.Cl (configuration not stated) [Benidipine HCl] | 96.3 | 88.8 | 105 | 93.7 | 82.1 ± 16 | 68.3 | 27.9 ± 14 | 83.2 | 36.2 ± 7.7 | 87.5 | 51.4 ± 7.1 | 31.1 ± 6.1 | 64 ± 4.1
2 | CCCCCCCCc1ccc(CCC(N)(CO)CO)cc1.Cl [Fingolimod (FTY720)] | 97.7 | 87.9 | 92.2 | 84.3 | 28.9 ± 5.8 | 53.9 | 18.8 ± 3.1 | 33.8 | 52.3 ± 9.9 | 49.1 | 25.6 ± 1.3 | 77.9 ± 3.2 | 82.5 ± 15
3 | Cl.O.O=C1Cc2cc(CCN3CCN(c4nsc5ccccc45)CC3)c(Cl)cc2N1 [Ziprasidone hydrochloride monohydrate] | 88.5 | 94.7 | 94.5 | 94.6 | 33.4 ± 14 | 64.9 | 21.8 ± 4.9 | 36 | 47.8 ± 5.2 | 27.2 | 25 ± 1.1 | 35.8 ± 1.7 | 35.7 ± 5.9
4 | CCC(=C(c1ccccc1)c1ccc(OCCN(C)C)cc1)c1ccccc1.O=C(O)CC(O)(CC(=O)O)C(=O)O [Tamoxifen Citrate] | 111 | 101 | 86.2 | 99.9 | 74 ± 57 | 78.8 | 28.1 ± 6 | 96.5 | 37.6 ± 3.9 | 59.7 | 34.5 ± 0.98 | 42.4 ± 7.6 | 104 ± 7.1
5 | Cc1cccc(CN2CCN(C(c3ccccc3)c3ccc(Cl)cc3)CC2)c1.Cl.Cl (configuration not stated) [Meclizine 2HCl] | 136 | 93.4 | 98 | 99.5 | 85.9 ± 7.1 | 57.9 | 74 ± 12 | 67.4 | 52.7 ± 10 | 91.8 | 44 ± 6.2 | 71.6 ± 13 | 45.4 ± 6.8
6 | COC(=O)NC(C(=O)NC(Cc1ccccc1)C(O)CN(Cc1ccc(-c2ccccn2)cc1)NC(=O)C(NC(=O)OC)C(C)(C)C)C(C)(C)C (configuration not stated) [Atazanavir] | 92.8 | 80.2 | 91.7 | 84.6 | 88.35 ± 0.71 | 80 | 57.5 ± 2 | 74.5 | 81.7 ± 5.1 | 151 | 51.6 ± 3.1 | 73.7 ± 1.3 | 82.1 ± 5.5
7 | CS(=O)(=O)CCNCc1ccc(-c2ccc3ncnc(Nc4ccc(OCc5cccc(F)c5)c(Cl)c4)c3c2)o1.Cc1ccc(S(=O)(=O)O)cc1.Cc1ccc(S(=O)(=O)O)cc1 [Lapatinib Ditosylate] | 71.7 | 57.1 | 56.2 | 61.1 | 49.51 ± 0.1 | 45.4 | 36.3 ± 18 | 67.8 | 42.39 ± 0.3 | 61.8 | 28.1 ± 1.9 | 37.7 ± 3 | 47.4 ± 4
8 | CCOC(=O)C1=C(COCCN)NC(C)=C(C(=O)OC)C1c1ccccc1Cl (configuration not stated) [Amlodipine] | 103 | 93.7 | 101 | 90.2 | 70.6 ± 31 | 86.4 | 50.5 ± 42 | 100 | 32.2 ± 4.1 | 69.9 | 27.6 ± 4 | 31.9 ± 10 | 73.4 ± 12
9 | CO[C@@]12[C@H](COC(N)=O)C3=C(C(=O)C(C)=C(N)C3=O)N1C[C@@H]1N[C@@H]12 [Mitomycin C] | 59.3 | 88.3 | 75.4 | 66.9 | 46.7 ± 2.1 | 56.9 | 35.4 ± 3.3 | 64.6 | 45 ± 3.3 | 61.4 | 32.3 ± 0.47 | 47.3 ± 5.7 | 57.77 ± 0.16
10 | CC(C)COc1ccc(CNC(=O)N(Cc2ccc(F)cc2)C2CCN(C)CC2)cc1 [Pimavanserin] | 93.5 | 83.6 | 103 | 88 | 98.1 ± 1.5 | 111 | 56.7 ± 18 | 81 | 171 ± 10 | 87.3 | 46.4 ± 3.1 | 43.7 ± 2.7 | 83.5 ± 3.7
11 | CCCCCCCCOc1ccccc1C(=O)Nc1ccc(C(=O)OCC[N+](C)(CC)CC)cc1.[Br-] [Otilonium Bromide] | 91.3 | 100 | 105 | 90.7 | 51.9 ± 1.6 | 110 | 37.4 ± 9.3 | 77.9 | 42.9 ± 2.6 | 81.7 | 63.47 ± 0.62 | 37.7 ± 9.5 | 98.3 ± 10
12 | Nc1ccn(C2OC(CO)C(O)C2O)c(=O)n1 (configuration not stated) [Cytarabine] | 75 | 106 | 87.1 | 80.9 | 65 ± 1.2 | 101 | 94.2 ± 1.1 | 136 | 76.4 ± 11 | 83.3 | 91.4 ± 17 | 58.4 ± 8.6 | 86.07 ± 0.15
13 | CNC(=O)c1cc(Oc2ccc(NC(=O)Nc3ccc(Cl)c(C(F)(F)F)c3)cc2)ccn1 [Sorafenib] | 107 | 67.7 | 92.6 | 78 | 43.2 ± 12 | 89.2 | 25.2 ± 2.9 | 52.4 | 33.2 ± 5.5 | 41.1 | 46 ± 1.8 | 42.7 ± 5.5 | 37 ± 2.4
14 | Cl.Nc1ccn(C2OC(CO)C(O)C2O)c(=O)n1 (configuration not stated) [Cytarabine hydrochloride] | 71.5 | 114 | 86.3 | 90.1 | 75.2 ± 11 | 105 | 122 ± 36 | 147 | 61.5 ± 3.5 | 73.9 | 105 ± 5.7 | 58 ± 8.3 | 81.1 ± 11
15 | CC(CCC(=O)O)C1CCC2C3CCC4CC(O)CCC4(C)C3CCC12C (configuration not stated) [Lithocholic Acid] | 89.2 | 96.6 | 92.9 | 91.5 | 65.5 ± 50 | 132 | 95.1 ± 24 | 103 | 84.8 ± 7 | 91.3 | 86.8 ± 6.5 | 37.8 ± 10 | 90.1 ± 6.3
16 | CC(Oc1cc(-c2cnn(C3CCNCC3)c2)cnc1N)c1c(Cl)ccc(F)c1Cl [(R)-Crizotinib] | 154 | 67.6 | 106 | 95.7 | 60 ± 23 | 135 | 24.8 ± 3.8 | 89.6 | 141.8 ± 0.89 | 41.9 | 23.1 ± 3.7 | 39.3 ± 3.3 | 125 ± 27
17 | Cl.Fc1ccc(C2CCNCC2COc2ccc3c(c2)OCO3)cc1 (configuration not stated) [Paroxetine HCl] | 91.6 | 79.7 | 100 | 87.4 | 63.7 ± 19 | 128 | 90.3 ± 17 | 74.8 | 120 ± 6.4 | 77.4 | 38.6 ± 4.8 | 43 ± 7.7 | 80.71 ± 0.29
18 | C=C(c1ccc(C(=O)O)cc1)c1cc2c(cc1C)C(C)(C)CCC2(C)C [Bexarotene] | 106 | 107 | 91.9 | 142 | 60.2 ± 32 | 85.9 | 98.5 ± 3.8 | 100 | 54.3 ± 2.4 | 84.7 | 98 ± 14 | 44.8 ± 14 | 93.8 ± 4.4
19 | CCOc1nc2cccc(C(=O)OC(C)OC(=O)OC3CCCCC3)c2n1Cc1ccc(-c2ccccc2-c2nn[nH]n2)cc1 (configuration not stated) [Candesartan Cilexetil] | 88.5 | 97.3 | 106 | 99.7 | 18.1 ± 12 | 94.5 | 18.3 ± 4.6 | 72.3 | 47.71 ± 0.052 | 75.3 | 74.3 ± 16 | 37.6 ± 6.6 | 128 ± 5.3
20 | COc1cc(Nc2c(C#N)cnc3cc(OCCCN4CCN(C)CC4)c(OC)cc23)c(Cl)cc1Cl [Bosutinib (SKI-606)] | 61.1 | 30.4 | 55.4 | 68.4 | 48.4 ± 2.7 | 48 | 53.7 ± 33 | 101 | 71.4 ± 48 | 55.8 | 37.1 ± 4.8 | 36.7 ± 13 | 52.1 ± 9.3
21 | Cl.OC(CNCC(O)C1CCc2cc(F)ccc2O1)C1CCc2cc(F)ccc2O1 (configuration not stated) [Nebivolol] | 91.1 | 92.3 | 91.5 | 103 | 75.3 ± 2.5 | 87.2 | 86.8 ± 8.1 | 87.2 | 94.2 ± 18 | 64.9 | 38.43 ± 0.34 | 40.5 ± 9.2 | 81 ± 2.3
22 | Cl.Cl.O=C1c2c(O)ccc(O)c2C(=O)c2c(NCCNCCO)ccc(NCCNCCO)c21 [Mitoxantrone HCl] | 105 | 36.2 | 27.3 | 37.2 | 55.3 ± 38 | 111 | 25.9 ± 0.83 | 55.7 | 73.4 ± 11 | 117 | 27.5 ± 0.38 | 41.3 ± 18 | 65.4 ± 12
23 | CNC(=O)c1cc(Oc2ccc(NC(=O)Nc3ccc(Cl)c(C(F)(F)F)c3)cc2)ccn1.Cc1ccc(S(=O)(=O)O)cc1 [Sorafenib Tosylate] | 90.6 | 74.5 | 81.7 | 65.2 | 22 ± 0.23 | 65.5 | 14.6 ± 7 | 63.9 | 55.5 ± 31 | 45.9 | 82.6 ± 1 | 32.2 ± 0.44 | 41.9 ± 18
24 | COc1ccc2cc1Oc1ccc(cc1)CC1c3c(cc4c(c3Oc3cc5c(cc3OC)CCN(C)C5C2)OCO4)CCN1C (configuration not stated) [Cepharanthine] | 86.1 | 52.9 | 80.7 | 60.6 | 57.1 ± 12 | 64.3 | 26.6 ± 5.9 | 73.5 | 159 ± 37 | 170 | 36.2 ± 1.8 | 64.7 ± 8.1 | 94.3 ± 9.8
25 | CC(C)CC(NC(=O)C(NC(=O)c1cccc(-c2ccccc2)n1)C(C)O)B(O)O (configuration not stated) | 55.2 | 25 | 132 | 22.5 | 76.8 ± 10 | 93.4 | 15.8 ± 2 | 171 | 40.5 ± 10 | 82.8 | 66 ± 0.77 | 42.8 ± 3.3 | 93.3 ± 3.5
26 | COC1=C(OC)C(=O)C(CCCCCCCCCCO)=C(C)C1=O [Idebenone] | 91.1 | 90.2 | 107 | 94.5 | 34 ± 2.8 | 107 | 39.1 ± 18 | 87.2 | 92.2 ± 61 | 104 | 78.2 ± 6.6 | 78.4 ± 30 | 51.9 ± 20
27 | CCN1CCN(Cc2ccc(Nc3ncc(F)c(-c4cc(F)c5nc(C)n(C(C)C)c5c4)n3)nc2)CC1.CS(=O)(=O)O | 83.9 | 46.7 | 130 | 52.6 | 87.8 ± 54 | 136 | 83 ± 14 | 135 | 71.6 ± 8.8 | 116 | 26.16 ± 0.13 | 30.4 ± 14 | 80.6 ± 5.5
28 | Clc1ccc(C(Cn2ccnc2)OCc2c(Cl)cccc2Cl)c(Cl)c1.O=[N+]([O-])O (configuration not stated) [Isoconazole nitrate] | 123 | 112 | 126 | 105 | 57.9 ± 28 | 119 | 25.8 ± 3.4 | 101 | 54.2 ± 8.2 | 140 | 44.1 ± 5.8 | 52.1 ± 6.9 | 100 ± 2.2
29 | CCOC(=O)C1=C(COCCN)NC(C)=C(C(=O)OC)C1c1ccccc1Cl.O=S(=O)(O)c1ccccc1 (configuration not stated) [Amlodipine Besylate] | 93.3 | 97.5 | 107 | 88.5 | 94.062 ± 0.027 | 115 | 63.8 ± 45 | 110 | 97.8 ± 2.3 | 102 | 50 ± 3.2 | 37 ± 1.7 | 81.2 ± 8.3
